# Results published in the supplement of paper PMC8728848.
# This is one part of a sample in which the strongest signals are shown more often than they occur.
# Legend:
# Test in all cases: glycan array binding signal (z-score within array); higher = stronger binding
# Conditions in all cases: glycan notation: IUPAC condensed, linker removed
# [1] = target: Fuc(a1-2)Gal(b1-3)GlcNAc(b1-3)[Gal(b1-4)GlcNAc(b1-6)]Gal(b1-4)Glc
# Method in brief: (§1)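 From the Consortium for Functional Glycomics database, 3228 arrays were curated, keeping only those whose protein sequence was available. Binding is given as a within-array Z-score averaged across arrays sharing a protein sequence and across linkers. Negative Z-scores can be read as non-binding.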
# [2] = target: Fuc(a1-2)Gal(b1-3)[Fuc(a1-4)]GlcNAc(b1-3)[Fuc(a1-3)[Gal(b1-4)]GlcNAc(b1-6)]Gal(b1-4)Glc
# Method in brief: as §1
# [3] = target: Fuc(a1-2)Gal(b1-4)GlcNAc(b1-2)Man(a1-3)[Fuc(a1-2)Gal(b1-4)GlcNAc(b1-2)Man(a1-6)]Man(b1-4)GlcNAc(b1-4)GlcNAc
# Method in brief: as §1
# [4] = target: Fuc(a1-2)Gal(b1-4)GlcNAc(b1-2)[Fuc(a1-2)Gal(b1-4)GlcNAc(b1-4)]Man(a1-3)[Fuc(a1-2)Gal(b1-4)GlcNAc(b1-2)Man(a1-6)]Man(b1-4)GlcNAc(b1-4)GlcNAc
# Method in brief: as §1
# [5] = target: Fuc(a1-2)[Gal(a1-3)]Gal(b1-3)GlcNAc(b1-2)Man(a1-3)[Fuc(a1-2)[Gal(a1-3)]Gal(b1-3)GlcNAc(b1-2)Man(a1-6)]Man(b1-4)GlcNAc(b1-4)GlcNAc
# Method in brief: as §1
# [6] = target: Fuc(a1-2)[Gal(a1-3)]Gal(b1-3)GlcNAc(b1-2)Man(a1-3)[Fuc(a1-2)[Gal(a1-3)]Gal(b1-3)GlcNAc(b1-2)Man(a1-6)]Man(b1-4)GlcNAc(b1-4)[Fuc(a1-6)]GlcNAc
# Method in brief: as §1
# [7] = target: Fuc(a1-2)[Gal(a1-3)]Gal(b1-4)GlcNAc
# Method in brief: as §1
# [8] = target: Fuc(a1-2)[Gal(a1-4)]Gal(b1-4)GlcNAc
# Method in brief: as §1
# [9] = target: Fuc(a1-2)[GalNAc(a1-3)]Gal(b1-3)GlcNAc
# Method in brief: as §1
# [10] = target: Fuc(a1-2)[GalNAc(a1-3)]Gal(b1-3)GlcNAc(b1-3)GalNAc
# Method in brief: as §1
# [11] = target: Fuc(a1-2)[GalNAc(a1-3)]Gal(b1-4)GlcNAc(b1-3)Gal(b1-4)GlcNAc
# Method in brief: as §1
# [12] = target: Fuc(a1-3)[Gal(b1-4)]GlcNAc(b1-2)Man(a1-3)[Fuc(a1-3)[Gal(b1-4)]GlcNAc(b1-2)Man(a1-6)]Man(b1-4)GlcNAc(b1-4)GlcNAc
# Method in brief: as §1
# [13] = target: Fuc(a1-3)[Gal(b1-4)]GlcNAc(b1-2)Man(a1-3)[Fuc(a1-3)[Gal(b1-4)]GlcNAc(b1-2)Man(a1-6)]Man(b1-4)GlcNAc(b1-4)[Fuc(a1-6)]GlcNAc
# Method in brief: as §1
# [14] = target: Gal(a1-3)Gal(b1-4)[Fuc(a1-3)]GlcNAc
# Method in brief: as §1
# [15] = target: Gal(a1-4)Gal(b1-3)GlcNAc(b1-2)Man(a1-3)[Gal(a1-4)Gal(b1-3)GlcNAc(b1-2)Man(a1-6)]Man(b1-4)GlcNAc(b1-4)GlcNAc
# Method in brief: as §1
# [16] = target: Gal(a1-4)Gal(b1-4)GlcNAc(b1-3)Gal(b1-4)Glc
# Method in brief: as §1
# Gal(b1-2)Gal = target: Gal(b1-2)Gal
# Method in brief: as §1
# [17] = target: Gal(b1-4)GlcNAc(b1-2)Man(a1-3)[Gal(b1-4)GlcNAc(b1-2)][GlcNAc(b1-4)]Man(b1-4)GlcNAc(b1-4)GlcNAc
# Method in brief: as §1
# [18] = target: Gal(b1-4)GlcNAc(b1-3)Gal(b1-4)Glc
# Method in brief: as §1
# [19] = target: Gal(b1-4)GlcNAc(b1-3)Gal(b1-4)[Fuc(a1-3)]GlcNAc(b1-3)Gal(b1-4)[Fuc(a1-3)]GlcNAc
# Method in brief: as §1
# Gal3S(b1-4)Glc = target: Gal3S(b1-4)Glc
# Method in brief: as §1
# [20] = target: GalNAc(a1-3)GalNAc(b1-3)Gal(a1-4)Gal(b1-4)Glc
# Method in brief: as §1
# [21] = target: GalNAc(b1-3)Gal(a1-6)Gal(b1-4)Glc
# Method in brief: as §1
# GalNAc(b1-6)GalNAc = target: GalNAc(b1-6)GalNAc
# Method in brief: as §1
# [22] = target: Glc(a1-4)Glc(a1-4)Glc(a1-4)Glc
# Method in brief: as §1
# [23] = target: GlcNAc(a1-4)Gal(b1-4)GlcNAc(b1-3)Gal(b1-4)GlcNAc
# Method in brief: as §1
# GlcNAc(b1-4)GlcNAc = target: GlcNAc(b1-4)GlcNAc
# Method in brief: as §1
# [24] = target: GlcNAc(b1-4)GlcNAc(b1-4)GlcNAc(b1-4)GlcNAc(b1-4)GlcNAc
# Method in brief: as §1
# Kdn(a2-3)Gal(b1-4)GlcNAc = target: Kdn(a2-3)Gal(b1-4)GlcNAc
# Method in brief: as §1
# [25] = target: Kdn(a2-3)Gal(b1-4)[Fuc(a1-3)]GlcNAc
# Method in brief: as §1
binder,measurement,setting,value
"PGP3 (Chlamydia trachomatis), P0CE18 (protein) MGNSGFYLYNTQNCVFADNIKVGQMTEPLKDQQIILGTTSTPVAAKMTASDGISLTVSNNPSTNASITIGLDAEKAYQLILEKLGDQILGGIADTIVDSTVQDILDKITTDPSLGLLKAFNNFPITNKIQCNGLFTPRNIETLLGGTEIGKFTVTPKSSGSMFLVSADIIASRMEGGVVLALVREGDSKPYAISYGYSSGVPNLCSLRTRIINTGLTPTTYSLRVGGLESGVVWVNALSNGNDILGITNTSNVSFLEVIPQTNA",glycan array binding signal (z-score),[1],0.289
same,glycan array binding signal (z-score),[2],-0.443
same,glycan array binding signal (z-score),[3],-0.053
same,glycan array binding signal (z-score),[4],2.62
same,glycan array binding signal (z-score),[5],5.67
same,glycan array binding signal (z-score),[6],0.251
same,glycan array binding signal (z-score),[7],-1.17
same,glycan array binding signal (z-score),[8],-0.649
same,glycan array binding signal (z-score),[9],0.499
same,glycan array binding signal (z-score),[10],2.46
same,glycan array binding signal (z-score),[11],0.028
same,glycan array binding signal (z-score),[12],2.78
same,glycan array binding signal (z-score),[13],-0.169
same,glycan array binding signal (z-score),[14],-0.404
same,glycan array binding signal (z-score),[15],3.06
same,glycan array binding signal (z-score),[16],-0.099
same,glycan array binding signal (z-score),Gal(b1-2)Gal,0.34
same,glycan array binding signal (z-score),[17],1.19
same,glycan array binding signal (z-score),[18],-0.67
same,glycan array binding signal (z-score),[19],0.322
same,glycan array binding signal (z-score),Gal3S(b1-4)Glc,-0.636
same,glycan array binding signal (z-score),[20],1.04
same,glycan array binding signal (z-score),[21],2.89
same,glycan array binding signal (z-score),GalNAc(b1-6)GalNAc,0.114
same,glycan array binding signal (z-score),[22],0.478
same,glycan array binding signal (z-score),[23],1.53
same,glycan array binding signal (z-score),GlcNAc(b1-4)GlcNAc,0.682
same,glycan array binding signal (z-score),[24],1.18
same,glycan array binding signal (z-score),Kdn(a2-3)Gal(b1-4)GlcNAc,1.53
same,glycan array binding signal (z-score),[25],0.816
